Compound in the assay: O=C(Oc1ccccc1)n1c(C(F)(F)F)nc2cc(Cl)c(Cl)cc21
In words: relative growth (AUC of 72 h growth curve relative to DMSO control, dAUC) (ratio); higher = more growth (less inhibition), active = hit call of the paper. Conditions: 20 µM;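 active = growth AUC significantly below the DMSO wells by Dunnett test; inactive = the rest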. How it is done:
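Environmental bacterial isolates (Iceland stream sediment and Silwood Park soil) and whole stream-sediment communities were grown in LB from a 1:100 dilution with each pesticide at 20 µM (1% DMSO). A600 was read hourly for 72 h and the area under a spline-fitted growth curve (AUC) was computed. dAUC is the mean AUC of 3 biological replicates divided by the mean AUC of the DMSO controls. Significance was tested by Dunnett's test against the DMSO control.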
For Community 9, the relative growth was 0.363 (active). Turning to “Paenibacillus 1 (Paenibacillus castaneae)”, the relative growth is 0.00512 (active). With “Carnobacterium 1 (Carnobacterium gallinarum)” the figure was 0.0839 (active); with Neobacillus 1 (Neobacillus soli), 0.826 (inactive); with Pseudomonas 1 (Pseudomonas baetica), 0.741 (inactive).

Take Community 10: the relative growth is 0.772 (inactive).

On to Aeromonas 1 (Aeromonas sp. AE235), for which the relative growth is 0.32 (active). As to “Flavobacterium 2 (Flavobacterium succinicans)”, the relative growth is 0.0416 (active).

For Argrobacterium 1 (Agrobacterium sp.), the relative growth was 0.752 (active). For Arthrobacter 2 (Arthrobacter humicola), the relative growth is 0.00975 (active).

Regarding Community 6, the relative growth is 0.563 (active). Take Aeromonas 3 (Aeromonas popoffii): the relative growth is 0.337 (active).

For the target Sphingomonas 2 (Sphingomonas sp.), the relative growth was 0.0208 (active).

Regarding Aeromonas 2 (Aeromonas sobria), the relative growth is 0.0369 (active). Take Arthrobacter 3 (Arthrobacter sp.): the relative growth is 0.0715 (active).

Turning to “Prolinoborus 1 (Prolinoborus fasciculus)”, the relative growth was 0.283 (active). For the target “Pseudomonas 2 (Pseudomonas vancouverensis)”, the relative growth is 0.735 (active). Consider Bacillus 1 (Bacillus foraminis), for which the relative growth is 0.747 (inactive). Under Pseudomonas 5 (Pseudomonas baetica) stands 0.765 (active); under Serratia 1 (Serratia sp. 2015-2462-01), 0.366 (active). In the case of “Microbacterium 1 (Microbacterium arborescens)”, the relative growth was 0.785 (active). As to Arthrobacter 1 (Arthrobacter humicola), the relative growth was 0.211 (active). As to Pseudomonas 4 (Pseudomonas peli), the relative growth was 0.336 (active).

Turning to Rhizobium 1 (Rhizobium herbae), the relative growth is 0.0292 (active).

As for Oryzobacter 1 (Oryzobacter terrae), the relative growth is 0.00822 (active). Under Pseudomonas 3 (Pseudomonas mandelii) stands 0.765 (active); under Pseudomonas 6 (Pseudomonas sp.), 0.777 (inactive); under Community 7, 1.01 (inactive). With Hymenobacter 1 (Hymenobacter glaciei) the figure was 0.165 (active); with Community 4, 0.809 (inactive). For Community 8, the relative growth is 0.787 (inactive).

Take “Flavobacterium 1 (Flavobacterium glaciei)”: the relative growth is 0.0789 (active).

These data come from the supplement of paper PMC12067926.
